Data from PubChem BioAssay (Tox21).
Results filed as inconclusive are left out. Calls of active or inactive are those of the source. Unless noted, the call rests on the fitted dose curve; in most records, active means well fitted curve in the direction sought with a large enough effect in the repeat runs; inconclusive means weak or mixed curves; inactive means no such curve, though single readings can be large; an effect the other way counts as inactive or inconclusive.

Columns and labels:
[1] = qHTS assay for small molecule agonists of the p53 signaling pathway (AID 651631; calls by dose curve; further: nearly all actives have a fitted effect of over 15% in size; further: potency means the concentration at half of the fitted maximal effect)
Procedure, shortened: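 We treat p53RE-bla HCT-116 cells with compounds for 16 h at 37 °C, add LiveBLAzer B/G FRET substrate for 2 h at room temperature, and measure fluorescence intensity.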

[2] = qHTS assay for small molecules that induce genotoxicity in human embryonic kidney cells expressing luciferase-tagged ATAD5 (AID 651632); further: nearly all actives have a fitted effect of over 15% in size
Procedure, shortened: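 Test compounds were delivered by pin tool onto HEK293T reporter cells (2,000/well) expressing ATAD5 fused to luciferase. After 16 hr at 37C, 5% CO2, Amplite was added for 30 min at room temperature and luminescence was measured.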

[3] = qHTS assay for small molecule agonists of the p53 signaling pathway - cell viability (AID 651633; calls by dose curve;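 further: p53RE-bla HCT reporter cells with a stable beta-lactamase p53 reporter; series mostly up to about 83 µM; nearly all actives have a fitted effect of over 30% in size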)
Procedure, shortened: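 p53RE-bla cells were treated with compound for 16 hours at 37 C. Cytotoxicity was then measured as CellTiter-Glo luminescence after 30 min at room temperature.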

[4] = qHTS assay for small molecules that induce genotoxicity in human embryonic kidney cells expressing luciferase-tagged ATAD5 - cell viability (AID 651634; calls by dose curve; further: nearly all actives have a fitted effect of over 25% in size; further: potency means the concentration at half of the fitted maximal effect)
Procedure, shortened: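 Quantitative high-throughput format. HEK293T cells expressing ATAD5 fused to luciferase were plated at 2,000 cells/well and treated 15.5 hr with compound versus DMSO. Viability was determined by fluorescent live-cell protease substrate, 30 min at 37C.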

[5] = qHTS assay for small molecule disruptors of the mitochondrial membrane potential - cell viability (AID 720634; calls by dose curve;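 further: human HepG2 liver cancer cells; series mostly up to about 83 µM; nearly all actives have a fitted effect of over 20% in size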)
Procedure, shortened: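 Same-well counter-screen: following the MMP dye addition, CellTiter-Glo was added to 1 hr compound-treated HepG2 cells and luminescence read after 30 min at room temperature.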

[6] = qHTS assay to test for compound auto fluorescence at 590 nm (red) in HepG2 cells (AID 720674)
Procedure, shortened: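 HepG2 cells, 2,000 per well in MEM with 10% FBS, attached overnight at 37 C, then got 23 nL compound or DMSO. After 1 hr at 37 C, 5% CO2, red fluorescence was read at 540/590 nm against Rose Bengal sodium as reference.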

[7] = qHTS assay to test for compound auto fluorescence at 535 nm (green) in HepG2 cells (AID 720675)
[8] = qHTS assay to test for compound auto fluorescence at 460 nm (blue) in HEK293 cells (AID 720678)
Procedure, shortened: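 After cell attachment (4-5 hr, 37C), compounds were pinned onto HEK293 monolayers in 10% dialyzed FBS medium. The blue channel (405/460 nm) was read following overnight culture. Equivalency was calculated against triamterene.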

[9] = qHTS assay to test for compound auto fluorescence at 590 nm (red) in HEK293 cells (AID 720679)
Procedure, shortened: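 Plates of HEK293 cells (10% dialyzed FBS) are treated with 23 nL compound or DMSO vehicle after a 4-5 hr attachment period, incubated overnight at 37C, and read for red fluorescence at 540/590nm.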

[10] = qHTS assay for small molecule disruptors of the mitochondrial membrane potential (AID 720635); further: potency means the concentration at half of the fitted maximal effect
Procedure, shortened: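 HepG2 cells exposed to compound 1 hr at 37C, then Mito-MPS dye 30 min. Ratio read of aggregate (540/590 nm) versus monomer (490/535 nm) fluorescence.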
On the % scale 0 is the no-effect control and ±100 the full control effect.

Nc1cc(Cl)ccc1Cl
inactive: Potency [1] | Potency [2] | Potency [3] | Potency [4] | Potency [5] | outcome [6] | Potency [7] | Potency [8] | outcome [9]

C[N+]1(C)[C@@H]2CC[C@H]1CC(OC(=O)C(CO)c1ccccc1)C2 (stereo not given in full)
inactive: Potency [1] | Potency [2] | Potency [3] | Potency [4] | Potency [5] | Potency [10] | Potency [7] | Potency [8] | outcome [9]

COCCC#N
inactive: Potency [1] | Potency [2] | Potency [3] | Potency [4] | Potency [5] | Potency [10] | outcome [6] | Potency [7] | Potency [8] | outcome [9]

c1ccc2c(c1)cc1ccc3cccc4ccc2c1c34
active: Potency [1] 3.5 µM | Potency [10] 14 µM
inactive: Potency [2] | Potency [3] | Potency [4] | outcome [6] | Potency [7] | outcome [9]

CCOP(=O)(OCC)Oc1cc(C)nc(C(C)C)n1
inactive: Potency [1] | Potency [2] | Potency [3] | Potency [4] | Potency [5] | Potency [10] | outcome [6] | Potency [7] | Potency [8] | outcome [9]

OCC(Br)CBr (stereo not given)
inactive: Potency [1] | Potency [2] | Potency [3] | Potency [4] | Potency [5] | outcome [6] | Potency [7] | Potency [8] | outcome [9]

CCCC[N+]1(C)CCCC1 (tested in a mixture with another compound)
inactive: Potency [1] | Potency [2] | Potency [3] | Potency [4] | Potency [5] | outcome [6] | Potency [7] | Potency [8] | outcome [9]

Oc1ccc(Cl)c(Cl)c1
inactive: Potency [1] | Potency [2] | Potency [3] | Potency [4] | outcome [6] | Potency [7] | Potency [8] | outcome [9]
active: Potency [10] 6.75 µM

CNC(C)(C)Cc1ccccc1
inactive: Potency [1] | Potency [2] | Potency [3] | Potency [4] | Potency [5] | fluorescence, relative to Rose Bengal [6] -0.065% [at 18.6 µM] | fluorescence, % of fluorescein control [7] -0.216% [at 18.6 µM] | fluorescence, % of triamterene [8] 0.0048% [at 18.6 µM] | fluorescence, % of fluorescent control [9] 0.101% [at 18.6 µM]

Clc1c(Cl)c(Cl)c(Cl)c(Cl)c1Cl
inactive: activation [1] -4.73% [at 8.3 µM] | activation [2] 3.25% [at 8.08 µM] | activity change, negative = cytotoxicity [3] -24.8% [at 8.08 µM] | activity, negative = cytotoxicity [4] 8.7% [at 8.08 µM] | activity change, negative = cytotoxicity [5] 3.14% [at 8.08 µM] | fluorescence, relative to Rose Bengal [6] -0.0012% [at 3.72 µM] | fluorescence, % of fluorescein control [7] -0.0433% [at 3.72 µM] | fluorescence, % of triamterene [8] -0.0308% [at 3.72 µM] | fluorescence, % of fluorescent control [9] -0.0042% [at 3.72 µM]

CCC[CH2][Sn]([CH2]CCC)([O]C(C)=O)[O]C(C)=O
inactive: Potency [2] | Potency [3] | Potency [5] | outcome [6] | Potency [7] | Potency [8] | outcome [9]
active: Potency [1] 1.95 µM | Potency [4] 1.23 µM | Potency [10] 15.5 µM

CCOP(=S)(NC(C)C)Oc1ccccc1C(=O)OC(C)C (stereo not given)
active: Potency [10] 27.3 µM
inactive: Potency [1] | Potency [2] | Potency [3] | Potency [4] | outcome [6] | Potency [7] | Potency [8] | outcome [9]

Nc1nc(N)nc(Cl)n1
inactive: Potency [1] | Potency [2] | Potency [3] | Potency [4] | Potency [5] | Potency [10] | outcome [6] | Potency [7] | Potency [8] | outcome [9]

CCC(C)Br (stereo not given)
inactive: Potency [1] | Potency [2] | Potency [3] | Potency [4] | Potency [5] | outcome [6] | Potency [7] | Potency [8] | outcome [9]

COc1ccc2c(c1OC)C(=O)O[C@@H]2[C@H]1c2cc3c(cc2CCN1C)OCO3
inactive: Potency [1] | Potency [2] | Potency [3] | Potency [4] | Potency [5] | outcome [6] | Potency [7] | Potency [8] | outcome [9]

CNC(=O)Oc1cc(C)cc(C(C)C)c1
inactive: Potency [1] | Potency [2] | Potency [3] | Potency [4] | Potency [5] | Potency [7] | Potency [8] | outcome [9]

O=Cc1ccccc1
inactive: Potency [1] | Potency [2] | Potency [3] | Potency [4] | Potency [5] | Potency [10] | outcome [6] | Potency [7] | Potency [8] | outcome [9]

O=NN(CCO)CCO
inactive: Potency [1] | Potency [2] | Potency [3] | Potency [4] | Potency [5] | Potency [10] | outcome [6] | Potency [7] | Potency [8] | outcome [9]

O=C(NC(=O)c1ccccc1Cl)Nc1ccc(OC(F)(F)F)cc1
inactive: Potency [1] | Potency [2] | Potency [3] | Potency [4] | Potency [5] | Potency [10] | outcome [6] | Potency [7] | Potency [8] | outcome [9]

O=C(Cl)c1ccccc1F
inactive: Potency [1] | Potency [2] | Potency [3] | Potency [4] | Potency [5] | Potency [10] | outcome [6] | Potency [7] | Potency [8] | outcome [9]

CSC1=N[C@@](C)(c2ccccc2)C(=O)N1Nc1ccccc1
inactive: Potency [1] | Potency [2] | Potency [3] | Potency [4] | outcome [6] | Potency [7] | Potency [8] | outcome [9]
active: Potency [10] 61.1 µM

Clc1ccc(C2(Cn3cncn3)OCCO2)c(Cl)c1
inactive: Potency [1] | Potency [2] | Potency [3] | Potency [4] | Potency [5] | Potency [10] | outcome [6] | Potency [7] | Potency [8] | outcome [9]
